High-throughput results (PubChem BioAssay)
p53null 39C kill: p53 null cell cytotoxicity, nonpermissive temperature | H1299 p53-null (neo) cells, 39C, ATPlite viability, 24 h | Potency, µM (titrated, usually from 46.1 µM), most hits filed as cytotoxic | 55,000 tested, 0.97% active; also: nearly all actives have a fitted effect of over 50% in size
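Following overnight plating at 37C (600 cells/well), H1299-neo or H1299-p53A138V cells are dosed up to 46 uM. Incubation lasts 24 hr at 39C before ATP detection.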
S16 F2sN tox: S16 Schwann cell cytotoxicity; S16 Pmp22-F2sN Schwann cells viability, CellTiter-Glo, 24 h; Potency, µM (titrated, usually from 57.5 µM), actives largely listed as cytotoxic; 43,000 tested, 0.48% active; AID 1508642; also: nearly all actives have a fitted effect of over 65% in size
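CellTiter-Glo counter-screen, qHTS, 1536-well. Cells: S16(c9) Pmp22-F2sN, 500-1,000/well in DMEM + 10% FBS. Cpd 23 nL pin transfer, 24 h, 37C/5% CO2. Read: luminescence, CCD imager.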
p53null 32C kill: p53 null cell cytotoxicity, permissive temperature. H1299-neo p53 null cells, ATP luminescence, 24 h, 32C. Potency, µM (doses to about 46.1 µM), usual class: cytotoxic. 55,000 tested, 0.62% active. AID 903; also: nearly all actives have a fitted effect of over 55% in size
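H1299-neo (p53-null) cells, 600/well, were pre-incubated overnight at 37C, then exposed to compounds at up to 46 uM for 24 hr at 32C. Viability was measured as ATP content by luminescence, and AC50 values came from Hill fits.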
pS6 MEF inh: reduces mTORC1 signaling in Tsc2 and p53 null MEF cells; Tsc2-/- p53-/- MEF, phospho-rpS6 immunofluorescence/PI, 24 h; Potency, µM (titrated, usually from 38.3 µM), most hits filed as inhibitors; 44,000 tested, 0.78% active; also: nearly all actives have a fitted effect of over 50% in size
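Immunofluorescence of rpS6 phosphorylation in Tsc2-/-, p53-/- MEFs after 24 h compound exposure, normalized to propidium iodide signal. Activity is expressed as % positive cells, thresholded with 7.5 nM rapamycin.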
PMP22 txn: modulates PMP22 transcription in S16 Schwann cells; 43,000 tested, 2% active; Potency, µM (series often up to 57.5 µM), actives largely listed as inhibitors; S16 Pmp22-F2sN Schwann cells, FLuc/NLuc coincidence luminescence, 24 h; AID 1508649; active = clear falling dose curves in both reporters; inconclusive = both reporters move, but less clearly or upward; inactive = either reporter flat; the % is the NLuc reporter signal
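Transcriptional readout in edited S16(c9) cells: two luciferases reported from the Pmp22 locus, measured in turn after 24 h compound incubation.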
NLuc sat counter: counter-screen for PMP22 expression modulators: NanoLuc inhibition, saturating substrate. 690 tested, 4% active. AID 1508638. Potency, µM (top dose mostly 57.5 µM), usual class: inhibitors. shares compounds with PMP22 txn. Secreted NLuc enzyme (filtered S16 cell medium), Nano-Glo luminescence
NLuc Km counter: inhibits NanoLuc under Km conditions, PMP22 counter-screen | secreted NLuc enzyme, coelenterazine luminescence, Km conditions | Potency, µM (titrated, usually from 57.5 µM), hits mostly inhibitors | shares compounds with PMP22 txn | AID 1508639 | 690 tested, 5% active
FLuc counter: firefly luciferase enzyme inhibition artifact for PMP22 screen; shares compounds with PMP22 txn; purified P. pyralis FLuc, luminescence, 10 min; Potency, µM (top dose mostly 57.5 µM), hits mostly inhibitors; 690 tested, under 10 active; AID 1508640
Target sequence (P08659 whole entry, looked up): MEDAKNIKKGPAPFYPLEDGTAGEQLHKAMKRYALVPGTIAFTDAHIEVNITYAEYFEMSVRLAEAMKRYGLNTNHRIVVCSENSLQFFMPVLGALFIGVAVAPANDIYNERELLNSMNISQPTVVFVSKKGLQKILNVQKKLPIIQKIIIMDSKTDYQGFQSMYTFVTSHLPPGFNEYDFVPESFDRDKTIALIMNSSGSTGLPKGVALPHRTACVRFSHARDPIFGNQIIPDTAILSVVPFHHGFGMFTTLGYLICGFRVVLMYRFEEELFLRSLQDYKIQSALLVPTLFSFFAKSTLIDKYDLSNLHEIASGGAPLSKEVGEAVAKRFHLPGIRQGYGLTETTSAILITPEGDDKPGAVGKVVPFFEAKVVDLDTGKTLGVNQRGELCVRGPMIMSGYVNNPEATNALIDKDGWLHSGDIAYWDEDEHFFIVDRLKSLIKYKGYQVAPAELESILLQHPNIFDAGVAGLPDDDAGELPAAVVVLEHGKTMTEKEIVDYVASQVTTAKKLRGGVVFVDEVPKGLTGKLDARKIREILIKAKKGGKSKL
S16 F2sN tox cnf: confirmation of cytotoxicity in S16 Pmp22-F2sN Schwann cells (luciferase reporters placed in the Pmp22 gene) | S16 Schwann cells viability, CellTiter-Glo ATP luminescence, 24 h | Potency, µM (top dose mostly 57.5 µM), most hits filed as cytotoxic | 690 tested, 7% active | shares compounds with PMP22 txn
PMP22 txn conf: confirmation of modulators of PMP22 gene transcription in S16 cells; 690 tested, 22% active; S16 Schwann cells Pmp22-F2sN, dual luciferase, 24 h; Potency, µM (doses to about 57.5 µM), hits mostly inhibitors; shares compounds with PMP22 txn; active = clear falling dose curves in both reporters; inconclusive = both reporters move, but less clearly or upward; inactive = either reporter flat; the % is the FLuc reporter signal
PMP22 prot conf: rat PMP22 protein level modulation, confirmatory; shares compounds with PMP22 txn; S16 Schwann cells Pmp22-HiBiT, luminescence, 48 h; Potency, µM (titrated, usually from 27.9 µM), most hits filed as inhibitors; 95 tested, under 10 active
Target sequence (P25094 whole entry, looked up): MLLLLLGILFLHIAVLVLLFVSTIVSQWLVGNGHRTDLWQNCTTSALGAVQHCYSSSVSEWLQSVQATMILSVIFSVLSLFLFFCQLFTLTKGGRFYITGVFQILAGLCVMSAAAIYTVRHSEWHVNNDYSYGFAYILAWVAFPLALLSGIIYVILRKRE
A number is an active result; 0 = inactive; ? = inconclusive; - = no result given. Rows were chosen to be rich in hits. Some 3.2% of all compounds tested hit in one or more screens of this group. Unless noted, calls follow the shape of the dose curve; as a rule, active = well fitted curve in the direction sought with a large enough effect; inconclusive = small, poorly fitted or top-dose-only effect, or another doubt; inactive = no such curve, though single readings can be large; an effect the other way counts as inactive or inconclusive.

SMILES	p53null 39C kill	S16 F2sN tox	p53null 32C kill	pS6 MEF inh	PMP22 txn	NLuc sat counter	NLuc Km counter	FLuc counter	S16 F2sN tox cnf	PMP22 txn conf	others
CCN(Cc1ccccc1)C(=O)c1nn(-c2ccc(OC)cc2)c(=O)c2c1c1ccccc1n2C	0	?	0	0	19µM	0	0	0	0	0
CCCn1ccc2c(OCC(=O)Nc3ccccc3C(=O)OCC)cccc2c1=O	0	0	0	0	14µM	0	0	0	0	?
Cc1nnc(N2CCCC(C(=O)NCc3ccccc3)C2)c2nn(-c3ccccc3)c(C)c12 (configuration not stated)	0	0	0	0	0	-	-	-	-	-
COc1ccc(NCc2cc3cc4c(cc3n(CC(=O)Nc3cccc(F)c3)c2=O)OCO4)cc1	0	0	0	0	?	-	-	-	-	-
CCOC(=O)c1cc(S(=O)(=O)N2CCN(c3cccc(C)c3)C(C)C2)[nH]n1 (configuration not stated)	0	?	0	0	0	-	-	-	-	-
CN(C)CCNc1oc(-c2ccc(COc3ccc(Cl)cc3)o2)nc1C#N	0	?	0	?	?	-	-	-	-	-
O=C(NCCCN1CCCCC1)c1ccc2c(c1)sc1nc(-c3ccc(F)cc3)cn12	0	?	0	0	?	-	-	-	-	-
O=C(NCCCN1CCN(c2ccc(F)cc2)CC1)c1cc2c(Cl)nc3ccccc3c2s1	0	0	0	0	14µM	0	0	0	0	?	PMP22 prot conf=0
O=C(Cn1ncn2c(cc3cc(F)ccc32)c1=O)NC1CCCCC1	0	-	0	0	-	-	-	-	-	-
CCN(CC)S(=O)(=O)c1ccc(C(=O)NCCSc2c(-c3ccc(OC)cc3)[nH]c3ccccc23)cc1	0	0	0	0	3µM	0	0	0	0	0
COc1ccc(OCC(=O)NCc2ccc3c(c2)CCN3C(=O)c2cccc(C)c2)cc1	0	0	0	?	20µM	?	0	0	0	?
CCOC(=O)c1ccc(N2C(=O)c3n[nH]c(-c4ccco4)c3C2c2ccc(C)cc2)cc1 (configuration not stated)	?	0	0	?	?	-	-	-	-	-
CC(=O)c1ccc(NC(=O)COc2ccccc2-c2nc(C(C)C)no2)cc1	0	0	0	0	13µM	0	0	0	0	0
CC1CCCN(S(=O)(=O)c2ccc(N3CCCCS3(=O)=O)cc2)C1 (configuration not stated)	0	0	0	0	?	0	0	0	0	0
CCN(CC)CCCNC(=O)c1oc2c(c1C)-c1nn(Cc3ccc(Cl)cc3)cc1CC2	0	?	0	0	?	-	-	-	-	-
CSc1ncc(C(=O)NCc2cccc(C)c2)c(-c2ccccc2)n1	0	0	0	0	0	-	-	-	-	-
COc1cccc(CNC(=O)Cn2c(=O)ccc3cc(S(=O)(=O)N4CCCC4)ccc32)c1	0	0	0	0	0	-	-	-	-	-
CCNc1nc(NC(C)(C)C)nc(Oc2ccc(=O)n(-c3ccccc3)n2)n1	0	0	0	0	?	0	0	0	0	0
Cc1c(Cl)cccc1NC(=O)CSc1ncc2c(n1)-c1ccccc1N(C)S2(=O)=O	0	0	0	0	17µM	?	?	0	0	0
COc1ccc(OC)c(NC(=O)CSc2c3c(nc4ccccc24)CCCC3)c1	0	?	0	?	9.5µM	?	?	0	?	12µM	PMP22 prot conf=?
CCc1ccccc1NC(=O)Cn1nnc(C(=O)NCc2cccs2)c1N	0	0	0	0	?	0	0	0	0	?
COc1cccc(CNC(=O)c2cccc(NC(=O)c3nsc4ccccc34)c2)c1	0	?	0	0	0	-	-	-	-	-
O=C(CCc1nnc2n(Cc3ccccc3Cl)c(=O)c3ccccc3n12)Nc1ccccc1	0	0	0	0	13µM	0	0	0	0	?
CC1CCN(C(=O)CCS(=O)(=O)c2cc3c(cc2Cl)NC(=O)CO3)CC1	0	0	0	0	0	0	0	0	0	0
COc1ccc(NCc2cc3cc4c(cc3n(CC(=O)Nc3ccc(F)cc3F)c2=O)OCO4)cc1	0	0	0	0	18µM	?	0	0	0	0
SMILES	p53null 39C kill	S16 F2sN tox	p53null 32C kill	pS6 MEF inh	PMP22 txn	NLuc sat counter	NLuc Km counter	FLuc counter	S16 F2sN tox cnf	PMP22 txn conf	others
Cc1cccc(N2CCN(C(=O)c3ccc(CS(=O)c4cccc(Cl)c4)o3)CC2)c1C (configuration not stated)	?	?	0	7.4µM	9.6µM	0	?	0	0	?
Cc1ccc(Nc2c(-c3ccc(N4CCOCC4)cc3)nc3c(C)cccn23)cc1	0	?	0	0	0	-	-	-	-	-
CCOC(=O)c1ccc(N2C(=O)c3n[nH]c(-c4ccco4)c3C2c2ccc(O)c(OC)c2)cc1 (configuration not stated)	?	0	0	?	11µM	?	?	0	0	19µM
Cn1c(=O)c2cc(C(=O)NCCCN3CCN(c4cccc(Cl)c4)CC3)sc2c2ccccc21	?	0	0	0	0	-	-	-	-	-
O=C(Nc1ccccc1Cl)c1cc2c(-c3ccccc3)nn(-c3ccccc3)c2s1	0	0	0	0	0	-	-	-	-	-
O=C(NCCSc1c(-c2ccccc2)[nH]c2ccccc12)c1ccc(S(=O)(=O)N2CCOCC2)cc1	0	0	0	0	9.5µM	0	0	0	0	0
COc1ccc(OCC(O)Cn2c(=N)n(CCN3CCCCC3)c3ccccc32)cc1 (configuration not stated)	?	?	0	-	?	-	-	-	-	-
CCc1ccc(CNC(=O)c2nn(-c3ccc(C)cc3)c(=O)c3c2c2ccccc2n3C)cc1	0	0	0	0	2.8µM	0	0	0	?	?
CCc1ccc(CNC(=O)c2cnc(N3CCCCC3)c3ccccc23)cc1	0	0	0	0	0	-	-	-	-	-
CCN1CCN(CCCNC(=O)c2ccc3c(c2)sc2nc(-c4ccc(C)cc4)cn23)CC1	0	?	0	0	9.5µM	15µM	?	6.9µM	19µM	17µM
